# Test results reported in PubChem BioAssay (NCATS).
# Where “and” joins values, the source holds several entries; their conditions need not be identical. Equal entries are not always repeated. Inconclusive results are not listed. Unmarked numbers belong to inactive results. Calls of active or inactive are those of the source. The call rests on the fitted dose curve; in most records, active means well fitted curve in the direction sought with a large enough effect; inconclusive means small, poorly fitted or top-dose-only effect, or another doubt; inactive means no such curve, though single readings can be large; an effect the other way counts as inactive or inconclusive.
# How the values were obtained:
# [1] = target: Cellular tumor antigen p53 (Homo sapiens) (UniProt P04637); test: Primary qHTS for small molecule compounds that upregulate eGFP-tagged delta133p53alpha (in N-terminal) cells. (AID 2060322); conditions: NCI-H358 eGFP-delta133p53alpha fluorescence, 24 h; activation: hits give high values; further: nearly all actives have a fitted effect of over 75% in size; further: potency means the concentration at half of the fitted maximal effect;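 on activation: series mostly up to about 56 µM; 0% = DMSO vehicle and 100% = reference activator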
# Outline: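 NCI-H358 cells pre-induced 24 h with 10 ng/ml doxycycline to express N-terminal eGFP-delta133p53alpha, then dosed 24 h at 37C without doxycycline; fixed, Hoechst-stained, GFP intensity by laser scanning cytometry, normalized to DMSO (0%) and 57.5 uM 5-azacytidine (100%).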
# [2] = target: Aldehyde dehydrogenase, mitochondrial (Homo sapiens) (UniProt P05091); test: qHTS for Inhibitors of the Aldehyde Dehydrogenase Family (ALDH2) Primary screen (AID 2061308);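 further: plate controls were vehicle for no effect and reference inhibitor for full effect; nearly all actives have a fitted effect of over 55% in size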
# [3] = target: Retinaldehyde dehydrogenase 3 (Homo sapiens) (UniProt P47895); test: qHTS for Inhibitors of the Aldehyde Dehydrogenase Family (ALDH1A3) Validation screen (AID 2061312); further: nearly all actives have a fitted effect of over 45% in size; further: potency means the concentration at half of the fitted maximal effect; on activity change, negative = inhibition: on the % scale 0 is the no-effect control and ±100 the full control effect
# [4] = target: Retinaldehyde dehydrogenase 3 (Homo sapiens) (UniProt P47895); test: qHTS for Inhibitors of the Aldehyde Dehydrogenase Family (ALDH1A3) Primary screen (AID 2061315);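 further: plate controls were DMSO vehicle for no effect and reference inhibitor for full effect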
# [5] = BET inhibitor-based combinations targeting novel dependencies in MECOM-rearranged (r) AML: SET-2 cell line (AID 2202231); conditions: SET-2 AML cells viability, CellTiter-Glo luminescence, 48 h; viability: hits give low values, concentration not given here; further: nearly all actives have a fitted effect of over 35% in size; further: potency means the concentration at half of the fitted maximal effect;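 on viability: plate controls were DMSO treated cells for no effect and wells without cells for full effect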
# Outline: (§1)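 Readout: CellTiter-Glo luminescence. Exposure: 48 h, 11 concentrations, 500 cells/well. Metric: AUC and within-line Z-AUC after DMSO/empty-well normalization.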
# [6] = BET inhibitor-based combinations targeting novel dependencies in MECOM-rearranged (r) AML: OCI-AML3 cell line (AID 2202232); conditions: Potency: OCI-AML3 viability; further: nearly all actives have a fitted effect of over 35% in size; further: potency means the concentration at half of the fitted maximal effect;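 on viability (% of control): series mostly up to about 46 µM; plate controls were DMSO vehicle wells for no effect and wells without cells for full effect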
# Outline: as §1
# [7] = BET inhibitor-based combinations targeting novel dependencies in MECOM-rearranged (r) AML: UCSD-AML1 cell line (AID 2202235); further: nearly all actives have a fitted effect of over 40% in size; further: potency means the concentration at half of the fitted maximal effect;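 on viability (% of control): series mostly up to about 46 µM; plate controls were DMSO vehicle wells for no effect and blank wells for full effect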
# Outline: (§2)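 Seeding density was 500 cells/well, and drug exposure lasted 48 hr under standard culture conditions. Read-out used CellTiter-Glo reagent with a 15 min room-temperature incubation before luminescence measurement; AUC and Z-AUC summarize the normalized responses.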
# [8] = BET inhibitor-based combinations targeting novel dependencies in MECOM-rearranged (r) AML: AML-191 cell line (AID 2202236; further: nearly all actives have a fitted effect of over 35% in size; further: potency means the concentration at half of the fitted maximal effect;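 on viability (% of control): plate controls were vehicle wells for no effect and wells without cells for full effect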)
# Outline: as §1
# [9] = BET inhibitor-based combinations targeting novel dependencies in MECOM-rearranged (r) AML: AML-194 cell line (AID 2202237; further: nearly all actives have a fitted effect of over 40% in size; further: potency means the concentration at half of the fitted maximal effect;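 on viability (% of control): plate controls were vehicle wells for no effect and wells without cells for full effect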)
# Outline: as §1
# [10] = BET inhibitor-based combinations targeting novel dependencies in MECOM-rearranged (r) AML: MV-4-11 cell line (AID 2202233); further: nearly all actives have a fitted effect of over 45% in size; further: potency means the concentration at half of the fitted maximal effect
# Outline: as §2
# [11] = BET inhibitor-based combinations targeting novel dependencies in MECOM-rearranged (r) AML: HNT-34 cell line (AID 2202234); further: nearly all actives have a fitted effect of over 35% in size; further: potency means the concentration at half of the fitted maximal effect;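 on viability (% of control): plate controls were vehicle wells for no effect and cell-free wells for full effect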
# Outline: as §2
# Chain of Cellular tumor antigen p53 (Homo sapiens) (P04637 whole entry, looked up): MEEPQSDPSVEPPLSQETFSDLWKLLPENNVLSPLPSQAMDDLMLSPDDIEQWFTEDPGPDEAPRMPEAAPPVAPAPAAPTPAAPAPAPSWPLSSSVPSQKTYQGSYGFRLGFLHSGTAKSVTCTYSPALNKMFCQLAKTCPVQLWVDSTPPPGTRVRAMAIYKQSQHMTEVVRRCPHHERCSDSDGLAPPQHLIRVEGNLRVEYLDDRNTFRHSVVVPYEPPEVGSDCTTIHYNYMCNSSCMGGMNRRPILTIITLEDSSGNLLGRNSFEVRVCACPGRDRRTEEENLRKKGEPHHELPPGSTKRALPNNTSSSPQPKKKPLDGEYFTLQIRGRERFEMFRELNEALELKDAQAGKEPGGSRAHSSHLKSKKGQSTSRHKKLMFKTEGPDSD
smiles,measurement,setting,value
CN1CC[C@@H](NC(=O)Nc2ccc(C#N)cc2)C[C@@H]1c1nc2ccccc2[nH]1,activation,[1],-0.477%
same,Potency,[2],inactive
same,Potency,[3],3.98 µM (active)
same,Potency,[4],inactive
same,viability,[5],117%
same,Potency,[6],inactive
same,Potency,[7],inactive
same,Potency,[8],inactive
same,Potency,[9],inactive
CCN(CCO)CCCC(C)Nc1ccnc2cc(Cl)ccc12 (stereo not given),activation,[1],3.35% and 25.7% and 0.955%
same,"activity change, negative = inhibition",[2],2.52% [at 5.59 µM]
same,"activity change, negative = inhibition",[3],6.92% [at 9.14 µM]
same,"activity change, negative = inhibition",[4],5.26% [at 5.59 µM]
same,viability,[5],104%
same,viability (% of control),[6],48.6% [at 5.12 µM]
same,viability (% of control),[7],97.7% [at 5.12 µM]
same,viability (% of control),[8],74.5% [at 5.12 µM]
same,viability (% of control),[9],88% [at 5.12 µM]
Cc1cc(OCc2nnc(SC3CCCC3)n2-c2cccnc2)ccc1-c1ccc(S(C)(=O)=O)cc1,Potency,[1],6.75 µM (active)
same,Potency,[2],inactive
same,Potency,[3],inactive
same,Potency,[4],inactive
same,Potency,[5],6.61 µM (active)
same,Potency,[6],3.72 µM (active)
same,Potency,[7],5.9 µM (active)
same,Potency,[8],8.33 µM (active)
Cc1csc(NC(=O)c2sc3nc4c(c(C(F)(F)F)c3c2N)CCC4)n1,activation,[1],-4.78%
same,Potency,[2],inactive
same,Potency,[3],inactive
same,Potency,[4],inactive
same,viability,[5],97.5%
same,Potency,[10],inactive
same,Potency,[11],inactive
same,Potency,[7],inactive
same,Potency,[9],inactive
NCC(=O)Nc1ccc(-n2nc(C(F)(F)F)cc2-c2ccc3c(ccc4ccccc43)c2)cc1,activation,[1],-7.41%
same,Potency,[2],inactive
same,Potency,[3],inactive
same,Potency,[4],inactive
same,Potency,[5],11.8 µM (active)
same,Potency,[6],18.6 µM (active)
same,Potency,[10],4.68 µM (active)
same,Potency,[7],inactive
same,Potency,[8],16.6 µM (active)
CCOCc1nc2c(N)nc3ccccc3c2n1CC(C)(C)O,activation,[1],4.77%
same,Potency,[2],inactive
same,Potency,[3],inactive
same,Potency,[4],inactive
same,viability,[5],108%
same,Potency,[6],inactive
same,Potency,[10],inactive
same,Potency,[7],inactive
same,Potency,[8],inactive
same,Potency,[9],inactive
C[C@@]1(c2cc(-c3cncnc3)c(F)cc2F)CCSC(N)=N1,activation,[1],19.2% and -1.91%
same,Potency,[2],inactive
same,Potency,[3],inactive
same,Potency,[4],inactive
same,viability,[5],111%
same,Potency,[10],inactive
same,Potency,[11],inactive
same,Potency,[7],inactive
same,Potency,[8],inactive
same,Potency,[9],inactive
CNC(=O)c1ccc(-c2cnc3ncc(Cc4ccc5ncccc5c4)n3n2)cc1F,activation,[1],-4.61% and -7.16%
same,Potency,[2],inactive
same,Potency,[3],inactive
same,Potency,[4],inactive
same,viability,[5],95.9%
same,Potency,[6],inactive
same,Potency,[11],18.6 µM (active)
same,Potency,[7],inactive
same,Potency,[9],inactive
Cn1cncc1C(N)(c1ccc(Cl)cc1)c1ccc2c(c1)c(-c1cccc(Cl)c1)cc(=O)n2C (stereo not given),Potency,[1],26.9 µM (active)
same,Potency,[2],inactive
same,Potency,[3],inactive
same,Potency,[4],inactive
same,Potency,[5],14.8 µM (active)
same,Potency,[10],5.25 µM (active)
same,Potency,[11],0.263 µM (active)
same,Potency,[7],0.372 µM (active)
same,Potency,[8],4.17 µM (active)
same,Potency,[9],20.9 µM (active)
CNC1CCC(N(Cc2cccc(-c3ccncc3)c2)C(=O)c2sc3c(F)ccc(F)c3c2Cl)CC1 (stereo not given),activation,[1],21.5%
same,Potency,[2],inactive
same,Potency,[3],inactive
same,Potency,[4],inactive
same,Potency,[5],26.3 µM (active)
same,Potency,[6],16.6 µM (active)
same,Potency,[10],16.6 µM (active)
same,Potency,[11],20.9 µM (active)
same,Potency,[9],23.5 µM (active)
CCN(CC)CCNC(=O)c1ccc2nc(-c3ccccc3)c(-c3ccc(CN4CCC(n5c(=O)[nH]c6ccccc65)CC4)cc3)nc2c1,Potency,[1],4.32 µM (active) and 8.49 µM (active)
same,Potency,[2],inactive
same,Potency,[3],inactive
same,Potency,[4],inactive
same,Potency,[5],8.33 µM (active)
same,Potency,[6],8.33 µM (active)
same,Potency,[10],6.61 µM (active)
same,Potency,[8],9.34 µM (active)
same,Potency,[9],7.42 µM (active)
O=C(c1cc(Cc2n[nH]c(=O)c3ccccc23)ccc1F)N1CCN(C(=O)C2CC2)CC1,activation,[1],8.16% and -16.2%
same,Potency,[2],inactive
same,Potency,[3],inactive
same,Potency,[4],inactive
same,viability,[5],80.3%
same,Potency,[10],8.33 µM (active)
CC(C)(C)NC(=O)Nc1cccc(Nc2ncc(F)c(NC(C)(C)CO)n2)c1,activation,[1],-4.76% and -4.3%
same,Potency,[2],inactive
same,Potency,[3],inactive
same,Potency,[4],inactive
same,Potency,[5],16.6 µM (active)
same,Potency,[6],3.72 µM (active)
same,Potency,[10],2.63 µM (active)
same,Potency,[7],3.72 µM (active)
same,Potency,[9],5.9 µM (active)
COc1cccc(Nc2c(C(N)=O)cnc3c(C)cc(S(=O)(=O)c4cccc(C(=O)N(C)C)c4)cc23)c1,activation,[1],11.1% and -9.07%
same,Potency,[2],inactive
same,Potency,[3],inactive
same,Potency,[4],inactive
same,viability,[5],120%
same,Potency,[6],16.6 µM (active)
same,Potency,[10],3.32 µM (active)
same,Potency,[7],inactive
same,Potency,[8],5.9 µM (active)
same,Potency,[9],inactive
CN(C)C1CCN(C(=O)c2ccc(NC(=O)Nc3ccc(-c4nc(N5CCOCC5)nc(N5CCOCC5)n4)cc3)cc2)CC1,activation,[1],-0.955%
same,Potency,[2],inactive
same,Potency,[3],inactive
same,Potency,[4],inactive
same,Potency,[5],4.68 µM (active)
same,Potency,[6],0.166 µM (active)
same,Potency,[11],0.118 µM (active)
same,Potency,[7],0.263 µM (active)
same,Potency,[9],1.48 µM (active)
NCC1CCN(c2nccc(-c3ccc4ccccc4c3)n2)CC1,Potency,[1],23.9 µM (active)
same,Potency,[2],inactive
same,Potency,[3],inactive
same,Potency,[4],inactive
same,Potency,[5],16.6 µM (active)
same,Potency,[10],4.17 µM (active)
same,Potency,[11],8.33 µM (active)
same,Potency,[7],2.95 µM (active)
same,Potency,[8],2.63 µM (active)
same,Potency,[9],2.95 µM (active)
